Screening results: PubChem, several laboratories
Most compounds without a hit are left out; they make up all but 4.7% or so of the library.
PfHsp90 yeast 2: growth inhibition of PfHsp90-expressing yeast, primary screen, antimalarial PfHsp90 inhibitor project, S. cerevisiae, BacTiter-Glo luminescence, single point, set 2; actives 0.32% (n = 310,000); BacTiter-Glo ATP, 48 h; yeast lacking PDR1 and PDR3 efflux regulators; inhibition, % at 9.4 µM;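 active means every replicate shows inhibition above about 80%, whatever the replicate mean, limit read from the data; inconclusive means mean inhibition reaches the set limit but some replicate falls short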;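 further: 0% = DMSO neutral controls and 100% = 20 µM radicicol positive controls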
tim10-1 inh: growth inhibitors of tim10-1 mutant yeast, primary screen, luminescence, uHTS; S. cerevisiae tim10-1 ts strain growth, BacTiter-Glo, 24 h; inhibition, % at 20 µM; actives 2.2% (n = 330,000);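 active means inhibition of at least 40%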;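 further: mutant grown at 25 °C; 0% = DMSO wells with yeast and 100% = wells holding no yeast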
tim23-1 inh: growth inhibitors of tim23-1 mutant yeast, primary screen, luminescence, uHTS | S. cerevisiae tim23-1 growth, BacTiter-Glo luminescence, 24 h | inhibition, % at 20 µM | actives 1.3% (n = 330,000);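 active means growth inhibition of the mutant yeast at or above 50%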;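 further: temperature-sensitive mutant grown at 25 °C; plate controls were DMSO-treated mutant yeast for no effect and medium wells lacking yeast for full effect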
SKKanGAS inh: S. pyogenes SKKanGAS growth inhibitors in kanamycin, primary screen, streptokinase expression inhibitor project, SKKanGAS strain, BacTiter-Glo luminescence; 6 h; inhibition, % at 7.5 µM; actives 1.3% (n = 300,000);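 active means mean replicate score, as percent of positive control median, at least 50; inconclusive means mean below 50 but one replicate at or above 50; inactive means mean and every replicate below 50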;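 further: strain carries kanamycin resistance gene driven by streptokinase promoter and grows in 40 µg/ml kanamycin; loss of luminescence reflects streptokinase promoter inhibition or plain growth inhibition; 0% = median of DMSO wells and 100% = positive control at its reference dose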
TIM10 inh: growth inhibitors of isogenic TIM10 control yeast, primary screen, counter-screen for tim10-1 yeast inhibitor project, luminescence, uHTS; AID 463195, 2010; S. cerevisiae TIM10 strain growth, BacTiter-Glo luminescence, 24 h; inhibition, % at 10 µM; actives 1.4% (n = 330,000);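 active means inhibition of 40% or more at the single tested concentration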;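 further: wild-type TIM10 isogenic control strain grown at permissive 25 °C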
Calb FLC: C. albicans growth inhibition with fluconazole, primary screen, CaCi-2 strain, Alamar Blue fluorescence | growth inhibition, % (concentration not given with the values) | C. albicans CaCi-2 (fluconazole-resistant clinical isolate) + fluconazole, 48 h | actives 0.57% (n = 300,000) | AID 1979, 2009;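 active means growth inhibition above about 58% in most replicates, limit read from the data, passing the limit was not always enough; inconclusive means exactly half the replicates above a set limit; inactive means most replicates below a set limit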;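 further: all wells also contain fluconazole at 8 µg/ml as a sub-toxic cotreatment; 0% = median of DMSO wells and 100% = median of geldanamycin control wells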
TIM10 conf: growth inhibitors of wild-type TIM10 yeast, confirmation, counter-screen for tim10-1 synthetic lethality project, single concentration, luminescence, S. cerevisiae | AID 463215, 2010 | inhibition, % at 10 µM | actives 63% (n = 4,600) | shares compounds with TIM10 inh | S. cerevisiae tim10 strain growth, BacTiter-Glo luminescence, 24 h;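 active means inhibition of yeast growth at or above a set limit in either of two replicates at 10 µM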;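 further: this counterscreen used the strain with wild-type TIM10; 0% = yeast with DMSO and 100% = medium wells lacking yeast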
Numbers without * were called inactive; ? = inconclusive; / = no result given.

SMILES	PfHsp90 yeast 2	tim10-1 inh	tim23-1 inh	SKKanGAS inh	TIM10 inh	Calb FLC	TIM10 conf
O=C(Nc1ccc2c(c1)Cc1ccccc1-2)c1ccncc1	24	18	43	-4	57*	5	4
CCOC(=O)c1c(/N=C/C2=C(O)CCCC2=O)sc(C)c1C	-13	-2	22	3	-7	-2	/
Cc1nc2ccc(-c3nc4ccccc4o3)cc2[nH]1	5	-1	48	-5	47*	-29	34*
COC(=O)c1cc(NC(=O)c2cccc(F)c2)cc(C(=O)OC)c1	10	2	33	-8	48*	-7	31*
COC(=O)N1c2ccccc2C=Cc2ccccc21	-9	12	13	-2	4	-2	/
CC1(C)Cc2c(C#N)c(N3CCN(C(=O)c4ccco4)CC3)nc(Cc3ccccc3)c2CO1	-7	28	18	33	42*	-4	5
CN1CCN(c2nc(-c3ccc(Cl)cc3)nc3ccccc23)CC1	-12	17	46	4	41*	18	22
C/C(CC(=O)Nc1cccc(C(F)(F)F)c1)=N\NC(=O)C1CCCCC1	17	15	21	-1	17	-2	/
CC(=O)N1c2ccc(S(=O)(=O)NCCC(=O)Nc3cccc(Cl)c3)cc2CC1C (stereo not drawn)	7	-1	-11	-2	-3	0	/
CCOC(=O)C1(C)NC(c2ccco2)C2C(=O)N(CC)C(=O)C21 (stereo not drawn)	-15	3	12	9	1	-2	/
Cc1[nH]nc(-c2ccc(O)cc2O)c1Oc1ccccc1	-12	-4	20	-8	-6	37	/
CCOc1cc(CNn2cnnc2)cc(Cl)c1OCC(=O)NC(C)(C)C	-8	11	1	-1	3	-1	/
Cc1cccc(NC(=S)N/N=C/c2cccn2Cc2ccc(F)cc2)c1	10	35	19	11	53*	11	49*
O=C(CSc1nncn1-c1ccccc1F)NC1CC1	-35	-13	3	/	-8	/	/
c1ccc2[nH]c(NC3=NCCC3)nc2c1	9	17	1	29	41*	1	-26
COc1cccc(NC(=S)N/N=C2/CCCCc3ccccc32)c1	-8	/	/	-32	/	34	/
CC(=O)Oc1oc(-c2ccccc2)nc1/C=N/c1ccccn1	19	29	43	3	26	3	/
CCOc1cc(/C=N/O)cc(Br)c1OCC	-138	18	0	-3	9	-5	/
CC(C)N(Cc1nnc(-c2ccc(Cl)cc2)o1)C(=O)c1cc2ccccc2o1	23	3	32	/	0	/	/
CCOc1ccc(C2CC(c3ccc(F)cc3)n3ncnc3N2)cc1 (stereo not drawn)	-9	22	47	4	40*	10	42*
Cc1c(C(=O)O)oc2c1ccc1ccccc12	-32	2	7	-1	-6	5	/
CCN1C/C(=C/c2ccc(OC)c(O)c2)C(=O)/C(=C/c2ccc(OC)c(O)c2)C1	10	27	40	1	50*	52	45*
O=C(CSc1nc2ccccc2s1)N/N=C/c1ccco1	-4	0	5	-9	-4	-29	/
O=C(Cn1c2ccc(F)cc2c2nc3n(c(=O)c21)CCS3)Nc1ccc(Cl)cc1F	-22	38	8	30	41*	3	34*
Cc1ccccc1NC(=O)COC(=O)c1ccc(S(=O)(=O)N2CCCC2)cc1	-36	-13	-4	/	-11	/	/
SMILES	PfHsp90 yeast 2	tim10-1 inh	tim23-1 inh	SKKanGAS inh	TIM10 inh	Calb FLC	TIM10 conf
O=C(NC12CC3CC(CC(C3)C1)C2)N(Cc1ccccc1)Cc1ccncc1	/	30	37	-3	44*	-26	32*
CCNC(=S)N/N=C/c1cc(C)n(-c2ccc(Cl)cc2)c1C	7	33	29	0	50*	-23	16
CC1CCN(C(=O)c2ccc(NC3=C(Cl)C(=O)N(Cc4ccccc4)C3=O)cc2)CC1	/	22	40	/	41*	/	42*
COc1ccc(NC(=O)c2cc3c(-c4ccc(OC)c(OC)c4)nn(C)c3s2)cc1OC	-30	34	35	38	40*	8	27*
CCn1c(-c2cccnc2Cl)nc2cc(Cl)c(Cl)cc21	5	23	28	1	-5	-5	/
CC(C)COC(=O)C(C#N)c1nc2ccccc2nc1N1CCN(Cc2ccc3c(c2)OCO3)CC1 (stereo not drawn)	-9	35	25	8	49*	-26	39*
CN(Cc1c(C(=O)N/N=C/c2ccc(O)cc2)nnn1-c1nonc1N)c1ccccc1	17	-1	-2	-6	9	-8	/
CCN1c2ccccc2-c2nc3ccccc3n2C1c1ccco1 (stereo not drawn)	-14	30	35	2	40*	-1	35*
CC(C)(C)c1ccc(OCCNC(=S)Nc2ccccc2)cc1	2	33	23	5	54*	-1	39*
COc1ccc(Br)cc1/C=N/NC(=O)c1ccco1	29	6	24	-1	23	38	/
O=C(CCl)Oc1ccc2occ(C(=O)c3cccs3)c2c1	1	17	-20	-8	61*	8	41*
COc1cccc(NC(=O)C2CCN(C(=O)NC3CCCCC3)CC2)c1	-5	-6	10	17	12	0	/
CCn1nc(C)c(/C=N/NC(=S)Nc2ccc(Cl)cc2Cl)c1C	-13	39	37	6	42*	13	-10
Oc1ccc(C=Nc2cccc3ccccc23)c(O)c1	-7	27	25	-3	22	6	/
Cc1c(-c2cccc(Cl)c2)nc2ccccc2c1C(=O)NC1CC1	18	-7	18	/	-5	2	/
CN(C(=O)COC(=O)CNC(=O)c1ccccc1F)C1CCCCC1	19	1	18	7	-1	-3	/
CC(C)OC(=O)c1c(N)n(CCCN2CCOCC2)c2nc3ccccc3nc12	-10	4	5	-2	8	-6	/
CCOc1ccc(C(=O)O/N=C(\N)c2ccccn2)cc1	43	38	38	7	42*	1	36*
